SW480 rerep: inducers of DNA re-replication in SW480 colon cancer cells. 340,000 tested, 1.8% active. Potency, µM (doses to about 46.1 µM), for inactives: top-dose re-replication activation, most hits filed as activators. SW480 DNA re-replication, Hoechst DNA content imaging, 48 h. AID 624297; further: % of control where 0% means no effect; nearly all actives have a fitted effect of over 55% in size
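250 cells/well; 23 nL cpd via pin tool; 48 hr, 37 C, 5% CO2; Hoechst 40 min; imager read of total nuclear intensity, ex 405/em 500-530 nm.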
KB-V1 cytotox: kills drug-selected multidrug resistant KB-V1 cells; KB-V1 MDR cells viability, CellTiter-Glo, 72 h; Potency, µM (series often up to 46.1 µM), usual class: cytotoxic; 400,000 tested, 3.4% active; AID 1347076; further: on the % scale 0 is the no-effect control and ±100 the full control effect; nearly all actives have a fitted effect of over 60% in size
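KB-V1 cells (P-gp-expressing MDR subline of KB-3-1) in phenol-red-free DMEM with 10% FBS were exposed to library compounds over a concentration series for 72 h at 37 degrees C. Viability read by CellTiter-Glo luminescence; concentration-effect curves fitted after normalization.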
MCF10A rereplic: DNA re-replication induction in MCF 10a cells | MCF 10A DNA re-replication, Hoechst nuclear intensity, 48 h | Potency, µM (series often up to 46.1 µM), for inactives: at the highest dose activity, positive = re-replication, actives largely listed as activators | 350,000 tested, 2.9% active; further: % of control where 0% means no effect; nearly all actives have a fitted effect of over 50% in size
KB-3-1 cytotox: kills parental KB-3-1 adenocarcinoma cells; 400,000 tested, 1.4% active; Potency, µM (series often up to 46.1 µM), hits mostly cytotoxic; KB-3-1 viability, CellTiter-Glo ATP luminescence, 72 h; AID 1347075; further: on the % scale 0 is the no-effect control and ±100 the full control effect; nearly all actives have a fitted effect of over 60% in size
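KB-3-1 cells, DMEM (no phenol red) + 10% FBS; compound by pin transfer, 72 h, 37 °C. Readout: CellTiter-Glo luminescence after 10 min. Data normalized, curve-fitted.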
12-LOX inh: blocks human arachidonate 12S-lipoxygenase | P18054 | purified 12hLO, xylenol orange hydroperoxide absorbance | Potency, µM (top dose mostly 108 µM), for inactives: at the highest dose activity change, negative = inhibition, usual class: inhibitors | 580,000 tested, 1.1% active | AID 1671190; further: on the % scale 0 is the no-effect control and ±100 the full control effect
Target sequence (P18054 whole entry, looked up): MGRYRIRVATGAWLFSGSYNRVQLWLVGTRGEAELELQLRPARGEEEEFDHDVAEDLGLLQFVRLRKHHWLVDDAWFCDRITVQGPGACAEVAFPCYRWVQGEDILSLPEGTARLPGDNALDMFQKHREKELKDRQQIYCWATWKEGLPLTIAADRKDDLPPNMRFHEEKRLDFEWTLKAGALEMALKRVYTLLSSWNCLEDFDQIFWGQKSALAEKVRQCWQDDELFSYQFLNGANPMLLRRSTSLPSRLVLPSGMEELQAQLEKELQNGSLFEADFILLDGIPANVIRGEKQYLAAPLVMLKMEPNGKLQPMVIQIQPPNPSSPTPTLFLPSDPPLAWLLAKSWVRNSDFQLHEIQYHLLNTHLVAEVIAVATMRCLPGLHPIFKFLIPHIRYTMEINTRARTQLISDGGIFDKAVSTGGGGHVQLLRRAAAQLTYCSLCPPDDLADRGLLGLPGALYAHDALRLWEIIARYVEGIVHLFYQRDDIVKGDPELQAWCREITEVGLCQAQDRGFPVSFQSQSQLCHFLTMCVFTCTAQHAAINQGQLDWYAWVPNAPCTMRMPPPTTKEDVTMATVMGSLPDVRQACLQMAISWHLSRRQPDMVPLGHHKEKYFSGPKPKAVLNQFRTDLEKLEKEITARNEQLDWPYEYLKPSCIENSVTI
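Purified human 12hLO at 150 nM in 25 mM Hepes, 0.01% Triton X-100, pH 7.0, preincubated 15 min at room temperature with compound. Reaction started with 40 uM arachidonic acid, 30 min at room temperature. Hydroperoxide measured by Fe-xylenol orange, 573/405 nm absorbance ratio.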
PINK1 modulator: PINK1 expression modulation. PINK1 immunofluorescence, high-content cytometry, 24 h. Potency, µM (top dose mostly 76.6 µM), for the others: at the top dose activation (PINK1 increase), hits mostly activators. 410,000 tested, 0.2% active. AID 624263; active means well fitted activation curve with a large enough effect; inconclusive means small, poorly fitted or top-dose-only effect; cell line not stated here; further: % of control where 0% means no effect; nearly all actives have a fitted effect of over 65% in size
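Stable cell line treated 24 h with compounds at 5 concentrations (CCCP controls), then fixed and immunostained for PINK1 plus nuclear and cell stains; PINK1 immunofluorescence quantified by laser-scanning microplate cytometry.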
Starred values were filed as active, the others as inactive; i = inactive; ? = inconclusive; / = no result shown; [ ] = another dose, or the depositor's remark. An excerpt weighted towards active compounds, which were near 5.8% of everything screened. Unless noted, the call rests on the fitted dose curve; in most records, active means well fitted curve in the direction sought with a large enough effect; inconclusive means small, poorly fitted or top-dose-only effect, or another doubt; inactive means no such curve, though single readings can be large; an effect the other way counts as inactive or inconclusive. Potency means the concentration at half of the fitted maximal effect.

SMILES	SW480 rerep	KB-V1 cytotox	MCF10A rereplic	KB-3-1 cytotox	12-LOX inh	PINK1 modulator
Cc1cc2c(c(=O)n1Cc1ccc3c(c1)OCO3)C(c1ccccc1Cl)C(C#N)=C(N)O2 (stereo unspecified)	/	/	/	/	3.2%	/
CCSc1nnc(NC(=O)CSc2nc3c(c(=O)n2C)SC(C)C3)s1 (stereo unspecified)	3.2%	2.91µM*	-3.5%	i	-18.4%	/
COc1ccc(CCNc2cn[nH]c(=O)c2Cl)cc1OC	-7.5%	i	-10.8%	i	2.3%	4.2%
O=C(NC1CCCc2ccccc21)C1CCN(c2c3c(nc4ncnn24)CCC3)CC1 (stereo unspecified)	4.7%	20.6µM*	-4.6%	i	-3.6%	-1.8%[38.3 µM]
O=c1[nH]c(SCc2cccc(Cl)c2)nc2ccccc12	-28.9%	i	?	i	-0.6%	13.1%
CCc1cc2c(=O)[nH]c(N3CCCC3)nc2s1	?	i	0.1%	i	-5.7%	0.3%
O=C(CC(=O)NC1CCCCC1)N/N=C/c1ccc(Cl)cc1	-3.9%	i	-19.2%	i	-10.3%	1.9%
CN1CC(c2ccc(Cl)c(Cl)c2)[C@@]2(COc3ccccc3C2=O)[C@@]12C(=O)Nc1ccccc12 (stereo partly specified)	?	9.2µM*	16.4µM*	?	0.0%	?
CCCN(CC(=O)Nc1ccccc1OC)C(=O)C1CCCC1	-4.7%	?	-0.3%	i	27.0%	0.0%
CN(C)c1ccc(/C=C/c2nc3ccccc3c(=O)n2-c2ccc(C(=O)O)cc2)cc1	20.6µM*	i	18.4µM*	i	?	0.3%
O=C(NCC1Cn2cccc2C(=O)N1Cc1ccccc1)c1ccc2ccccc2n1 (stereo unspecified)	/	/	/	/	55.8%	/
O=C(CSCc1ccc(Cl)cc1)Nc1ccc(O)cc1C(=O)O	3.9%	?	-3.5%	i	6.31µM*	1.3%
Cc1ccc(S(=O)(=O)N2CCN(c3ncnc4scc(-c5ccccc5)c34)CC2)cc1	3.1%	7.31µM*	?	?	36.1%	1.0%
COc1ccc(CCN2CC(C#N)=C3c4cc(OC)c(OC)cc4CCN3C2)cc1OC	3.4%	i	22.6%	i	9.3%	1.5%
COc1ccc(CNC(=O)Cn2nc(-c3ccc(OC)c(OC)c3)ccc2=O)cc1OC	/	/	/	/	15.9%	/
COc1ccc2c(c1)CCN=C2C[C@H]1CN(C(=O)c2ccc(C#N)cc2)CC[C@H]1CC(=O)O	/	/	/	/	63.1µM*	/
O=C(NNS(=O)(=O)c1ccc(F)cc1)c1ccccc1F	18.4µM*	i	-1.1%	i	-12.8%	0.1%
Cc1ccc(C(=O)C(Cl)C(=O)c2ccc(C)cc2)cc1	/	/	/	/	-20.3%	/
Nc1c(C(=O)N/N=C/c2ccc(Cl)cc2)cnn1-c1ccccc1	-3.5%[9.22 µM]	i	7.9%	i	-19.3%	14.2%
O=C(CN1CCOCC1)Nc1nc(-c2ccccc2)cs1	-7.0%	i	2.2%	i	0.0%	3.3%
O=C(CSc1nnc2c3ccccc3c3ccccc3c2n1)Nc1ccccc1F	-4.2%	3.66µM*	-1.4%	i	-9.3%	?
Clc1cc(Cl)cc(NC2CNC2)c1	/	/	/	/	-2.1%[12.5 µM]	/
Cc1ccc(N(CC(=O)Nc2ccc3c(c2)OCCO3)S(=O)(=O)c2c(C)noc2C)cc1	-0.8%	?	-2.8%[9.22 µM]	i	-2.0%	-1.9%
CCNC(=S)N(Cc1cccs1)Cc1cc2cc(OCC)ccc2[nH]c1=O	-4.9%	11.6µM*	-6.3%	i	-19.3%	-1.3%
C/C(=N/OC(=O)c1ccc(-c2cc(Cl)ccc2Cl)o1)c1ccccc1	/	/	/	/	-3.7%	/
SMILES	SW480 rerep	KB-V1 cytotox	MCF10A rereplic	KB-3-1 cytotox	12-LOX inh	PINK1 modulator
c1ccc(-c2nnc(-c3ccccn3)nc2NC2CCCCC2)cc1	?	?	10.3µM*	16.4µM*	-4.0%	-0.1%
Cc1ccccc1CN1CCCC(C(=O)N2CCCCC2)C1 (stereo unspecified)	-8.3%	i	-6.5%	i	?	1.4%
O=C1S/C(=C/c2ccc(N3CCOCC3)o2)C(=O)N1Cc1c(F)cccc1Cl	?	i	?	i	28.2µM*	?
Cc1ccc(Sc2ccc(C#N)cc2C)cc1C	/	/	/	/	18.3%	/
CCc1noc(C)c1C(=O)NNC(=O)c1cc(OC)c(OC)c(OC)c1	18.4µM*	i	-15.4%	i	?	0.7%
Cc1cccc(-c2nnn3c2nc(NCCc2ccc(S(N)(=O)=O)cc2)c2ccccc23)c1	2.31µM*	i	5.17µM*	i	?	0.0%
CCc1ccc(NC(=O)c2cc(-c3ccc[nH]3)n[nH]2)cc1	/	/	/	/	28.2µM*	/
O=C(c1ccccc1F)N1N=C(c2ccsc2)CC1c1ccc2nccnc2c1 (stereo unspecified)	/	/	/	/	16.3%	/
O=C(Nc1ccccc1C(=O)N1CCCC1)C1CC(=O)N(c2ccccc2)C1 (stereo unspecified)	/	/	/	/	-2.7%	/
Cc1nc2ccc(NS(=O)(=O)c3ccc(C)c(C)c3)cc2s1	0.0%	?	18.2%	i	-28.2%	-1.1%
COc1cc(C2C3=C(CCCC3=O)Nc3[nH]n(-c4ccccc4)c(=O)c32)ccc1OC(C)=O (stereo unspecified)	20.6µM*	i	7.31µM*	i	-12.4%	-0.6%
CN(Cc1ccccc1)S(=O)(=O)c1cc2c(cc1Cl)Oc1ccccc1NC2=O	/	/	/	/	-15.9%	/
Cc1ccc2cc(C#N)c(N3CCN(C(=O)c4ccccc4)CC3)nc2c1	?	i	0.581µM*	i	1.6%	1.5%
CC(=O)Nc1cc(C(=O)OCC(=O)c2ccc(Cl)cc2Cl)ccc1C	-5.2%	?	7.6%	i	-9.9%	?
Cc1nc(NCCN2CCOCC2)c2nnn(Cc3ccccc3Cl)c2n1	2.2%	6.51µM*	1.3%	i	-20.9%	2.5%[38.3 µM]
Cc1cc(CNC(=O)c2ccc(CN3CCCCC3)cc2)ccc1F	/	/	/	/	-9.3%	/
Cc1ccc2oc(C(=O)NCC(c3cccs3)N3CCCCC3)cc(=O)c2c1 (stereo unspecified)	/	/	/	/	11.5%	/
COc1ccc(C(=O)C(CN2CCCC2)c2ccccc2)cc1 (stereo unspecified)	?	7.08µM*	?	7.08µM*	-7.5%	-1.8%
COc1cc(C2NCC(c3ccc(Cl)cc3Cl)c3c2[nH]c2ccccc32)cc(OC)c1OC (stereo unspecified)	?	?	18.4µM*	18.4µM*	28.2µM*	3.2%
O=c1c2ccccc2nc(/C=C/c2cccnc2)n1CCc1ccccc1	-21.4%	?	29.1µM*	i	0.0%	-0.3%
COc1cc(OC)cc(-c2c(-c3cccs3)c3cc(-c4ccc(OC)c(OC)c4)ccc3n2C)c1	10.4%	i	16.4µM*	i	1.5%	0.8%

Assay outcomes: PubChem BioAssay, National Center for Advancing Translational Sciences (NCATS)
